TIM10 inh = growth inhibitors of isogenic TIM10 control yeast, primary screen, counter-screen for tim10-1 yeast inhibitor project, luminescence, uHTS | S. cerevisiae TIM10 strain growth, BacTiter-Glo luminescence, 24 h | actives 1.4% (n = 330,000) | inhibition, % at 10 µM;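 active means inhibition of 40% or more at the single tested concentration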;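 further: wild-type TIM10 isogenic control strain grown at permissive 25 °C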
tim10-1 inh = growth inhibitors of tim10-1 mutant yeast, primary screen, luminescence, uHTS | S. cerevisiae tim10-1 ts strain growth, BacTiter-Glo, 24 h | inhibition, % at 20 µM | actives 2.2% (n = 330,000) | AID 463190, 2010;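 active means inhibition of at least 40%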;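 further: mutant grown at 25 °C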
PfHsp90 yeast 2 = growth inhibition of PfHsp90-expressing yeast, primary screen, antimalarial PfHsp90 inhibitor project, S. cerevisiae, BacTiter-Glo luminescence, single point, set 2; BacTiter-Glo ATP, 48 h; yeast lacking PDR1 and PDR3 efflux regulators; inhibition, % at 9.4 µM; actives 0.32% (n = 310,000);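 active means every replicate shows inhibition above about 80%, whatever the replicate mean, limit read from the data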
B2AR ag = beta2AR agonists driving receptor internalization, primary screen, cell-based, FAP fluorogen, flow cytometry; response, % (concentration not given with the values); actives 0.43% (n = 340,000); AID 504454, 2011; Beta-2 adrenergic receptor (Homo sapiens), P07550; Am2.2-beta2AR cells;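 active means response above a set limit, near 3 SD of response in nonfluorescent compounds, cut at about 42% in these data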
Target sequence (P07550 whole entry, looked up): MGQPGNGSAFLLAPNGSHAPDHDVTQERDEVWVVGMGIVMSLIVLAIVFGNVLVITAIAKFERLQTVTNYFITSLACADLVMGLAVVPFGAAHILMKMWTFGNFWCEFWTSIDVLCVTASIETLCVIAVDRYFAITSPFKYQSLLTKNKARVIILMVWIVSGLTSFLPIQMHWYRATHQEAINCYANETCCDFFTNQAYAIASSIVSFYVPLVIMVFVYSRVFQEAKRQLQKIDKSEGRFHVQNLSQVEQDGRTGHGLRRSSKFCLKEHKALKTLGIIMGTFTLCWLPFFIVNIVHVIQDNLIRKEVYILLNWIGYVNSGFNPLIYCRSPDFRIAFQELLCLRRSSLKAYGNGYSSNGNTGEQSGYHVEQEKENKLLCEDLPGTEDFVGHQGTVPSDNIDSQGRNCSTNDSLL
tim23-1 inh = growth inhibitors of tim23-1 mutant yeast, primary screen, luminescence, uHTS. S. cerevisiae tim23-1 growth, BacTiter-Glo luminescence, 24 h. inhibition, % at 20 µM. actives 1.3% (n = 330,000). AID 463212, 2010;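 active means growth inhibition of the mutant yeast at or above 50%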;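 further: temperature-sensitive mutant grown at 25 °C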
Each line names hits and unclear results; the compound was inactive in the other large screens. Shown are actives, neighbours in structure and some others; about 3.8% of the full set was active somewhere.

Cc1c(Cc2ccccc2)c(=O)oc2c(C)c(OCC(=O)NCc3ccccn3)ccc12	B2AR ag 45
CCOC(=O)/C=C(\C)Sc1cc(O)c2ccccc2c1O	B2AR ag 46 (no result: TIM10 inh, tim10-1 inh, tim23-1 inh)
O=C(NCCc1ccccc1)c1coc(=O)c(Br)c1	none
N/C(=N\OC(=O)c1cccc2ccccc12)c1cccc([N+](=O)[O-])c1	none
O=C(COc1ccc2ccc(=O)oc2c1)Nc1cc([N+](=O)[O-])ccc1F	B2AR ag 60
CCCCC1CN2CCc3c([nH]c4ccccc34)C2(C)C1 (stereo not given)	none
CC(=O)O[C@H]1[C@H](O)[C@H](Oc2c(O)c(C)c3c4c2[C@@H](C)CC[C@@H]4[C@@H](C)C[C@H]3C=C(C)C)O[C@@H](C)[C@H]1O	PfHsp90 yeast 2 118
CC[C@@H](C(=O)[C@@H](C)[C@@H](O)[C@H](C)CCc1ccc(C)c(O)c1C(=O)O)[C@H]1O[C@](CC)([C@H]2CC[C@](O)(CC)[C@H](C)O2)C[C@@H]1C	B2AR ag 86
CCOC(=O)c1nc2sc3c(c2c(=O)[nH]1)CCC(C)C3 (stereo not given)	B2AR ag 56
OC(Cn1cncn1)(c1ccccc1)c1ccccc1	PfHsp90 yeast 2 92
Cc1nc2c(C#N)c[nH]n2c(=O)c1CCO	none
O=C(Cc1ccc(Br)cc1)N1CCN(C(=O)c2ccco2)CC1	none
CCOCCCNC(=S)NCCCNc1nc2c(C)cc(C)cc2cc1C#N	none (no result: TIM10 inh, tim10-1 inh, tim23-1 inh)
COc1cccc(-n2c(N)c(C(=O)Nc3c(C)n(C)n(-c4ccccc4)c3=O)c3nc4ccccc4nc32)c1	B2AR ag 66
COc1ccc(N2CCN(C(=O)CN(c3ccccc3)S(=O)(=O)c3ccc(OC)cc3)CC2)cc1	none (no result: PfHsp90 yeast 2)
COc1ccc(N(C(=O)c2ccncc2)S(=O)(=O)c2ccc(F)cc2)cc1	none (no result: PfHsp90 yeast 2)
COc1ccc(S(=O)(=O)N(C(=O)c2ccncc2)c2ccc(OC(=O)c3ccncc3)cc2)cc1	PfHsp90 yeast 2 91
Cc1cccc(C(=O)NC(=S)NNC(=O)Cc2ccccc2)c1	PfHsp90 yeast 2 109
COc1cc(/C=C2/C(=N)N3C=CSC3=NC2=O)ccc1OCCCOc1cc(C)ccc1C	B2AR ag 63
CC1CCN(CCCNC(=O)C2CC(=O)N(CCc3ccccc3)C2)CC1 (stereo not given)	none
O=C(Nc1ccc(N2CCCC2)c(Cl)c1)c1cccc(-c2cc3ccccc3oc2=O)c1	B2AR ag 61
CCCC(=O)NC(c1ccc(Cl)cc1Cl)c1ccc2cccnc2c1O (stereo not given)	none
CN(C)c1ccc(NC(=O)COC(=O)c2ccc3c(c2)OCO3)cc1	none
O=C(C(Br)=Cc1ccccc1)c1ccccc1	none (no result: TIM10 inh, tim10-1 inh, PfHsp90 yeast 2, tim23-1 inh)
CC(C)(C)c1ccc(OCCNCc2ccccc2)cc1	none
CCCCCN=C(N)N/N=C/c1c[nH]c2ccc(OC)cc12	B2AR ag 47
CC(=O)Nc1ccc(C=NN=C2c3ccccc3-c3ccccc32)cc1	B2AR ag 92 (no result: TIM10 inh, tim10-1 inh, tim23-1 inh)
Cc1c(Nc2cc(Cl)c3nonc3c2[N+](=O)[O-])c(=O)n(-c2ccccc2)n1C	B2AR ag 89
CCNC(=S)NNC(=O)c1cc(CC(C)C)nc2ccccc12	none
COc1cc(OC)cc(C(=O)NNC(=O)C2CCCC2)c1	none
CCC(=O)OCCNc1cc(Sc2nc3ccccc3[nH]2)c2nonc2c1[N+](=O)[O-]	B2AR ag 78 (no result: TIM10 inh, tim10-1 inh, tim23-1 inh)
Cc1cc(C)c2sc(N(CCCN(C)C)C(=O)c3ccc(S(=O)(=O)N4CCc5ccccc5C4)cc3)nc2c1	B2AR ag 51
Oc1ccc(C=Nc2cccc3ccccc23)c(O)c1	none
Cc1ccc(-n2c(N)c(C(=O)Nc3c(C)n(C)n(-c4ccccc4)c3=O)c3nc4ccccc4nc32)cc1	B2AR ag 68
Cc1sc2nc[nH]c(=O)c2c1-c1ccc(F)cc1	none
COc1ccc(C(=O)c2ccc(Cl)c([N+](=O)[O-])c2)cc1	B2AR ag 48
O=C(CN(CCc1ccccc1)Cc1ccccc1)Oc1ccccc1P(=O)(O)O	none
Cc1cc(C)c2nc(NCCCNC(=S)NCCCN(C)C)c(C#N)cc2c1	B2AR ag 43
CCN(CC)CC(C)(C)C(=O)/C=C/c1ccc(/C=C/C(=O)C(C)(C)CN(CC)CC)cc1	B2AR ag 46 (no result: TIM10 inh, tim10-1 inh, tim23-1 inh)
O=C(/C=C/c1ccccc1Cl)N(c1ccccn1)C1CCCCC1	none
O=C1C2C3C=CC(C3)C2C(=O)N1CN(Cc1ccccc1)CN1C(=O)C2C3C=CC(C3)C2C1=O (stereo not given)	PfHsp90 yeast 2 113
O=C1/C(=C\c2cccc(O)c2O)SC(=S)N1Cc1ccccc1	PfHsp90 yeast 2 108
C=CS(=O)(=O)c1c2cc(OC)ccc2nc2ccc(OC)cc12	none (no result: TIM10 inh, tim10-1 inh, tim23-1 inh)
Cc1cccn2c(=O)c3cc(C(=O)NC4CCCC4)c(=N)n(CCc4ccccc4)c3nc12	B2AR ag 79
O=C(CCl)N=c1sccn1Cc1cccc2ccccc12	B2AR ag 50 (no result: TIM10 inh, tim10-1 inh, tim23-1 inh)
CCCCCCCCCCCCCCCC[N+](C)(C)Cc1ccc(F)cc1	PfHsp90 yeast 2 115 (no result: TIM10 inh, tim10-1 inh, tim23-1 inh)
CC(C)(C)C(=O)NC(=S)NNC(=O)c1sc2ccccc2c1Cl	PfHsp90 yeast 2 99
Cc1c(C(=O)NCCSCc2cccc(C(F)(F)F)c2)cnn1-c1ccc(Cl)cc1	PfHsp90 yeast 2 84
CC(=O)c1cccc(NC(=O)COC(=O)CC2CC3CCC2C3)c1 (stereo not given)	none
COc1ccc(NC(=O)/C(Cl)=C(/Cl)S(=O)(=O)Cc2ccc(C)cc2)cn1	B2AR ag 62 (no result: TIM10 inh, tim10-1 inh, tim23-1 inh)
COc1ccc(-c2nnc3n(CCc4ccccc4)c(=O)c4ccccc4n23)c(OC)c1	PfHsp90 yeast 2 107
COc1ccc2c(c1)/C(=C\c1cccc(/C=C3/C(=O)Nc4ccc(OC)cc43)n1)C(=O)N2	B2AR ag 93 (no result: TIM10 inh, tim10-1 inh, tim23-1 inh)
COc1cccc(CN(C)C(=O)c2ccc(Cl)c(S(=O)(=O)N3CCCCCC3)c2)c1OC	none (no result: TIM10 inh, tim10-1 inh, tim23-1 inh)
Cc1nc2c(ccc3nc(NC(=O)C(c4ccccc4)c4ccccc4)sc32)s1	none
Cc1noc(C)c1CSCC(=O)N(C)CC(=O)Nc1ccccc1C(F)(F)F	none
O=C(CCl)N=c1sccn1Cc1ccc(Cl)cc1Cl	B2AR ag 67
O=C(O)CCCN1C(=O)/C(=C\c2ccc(-c3nc4ccccc4s3)o2)SC1=S	B2AR ag 53
CC(C)OC(=O)c1ccc(NCc2cc(O)ccc2O)cc1	PfHsp90 yeast 2 87 (no result: TIM10 inh, tim10-1 inh, tim23-1 inh)
COc1ccc(CN(C)c2ncnc3sccc23)c(OC)c1OC	none
